# Data as given in PubChem BioAssay (NCI).
# Several values for one entry are separate records, joined by “and”; a condition that tells them apart may be missing. Equal entries are not always repeated. The panel holds about 79,000 compounds, 15% with a hit somewhere; the sample as a whole holds those more often. Unmarked numbers belong to inactive results. Activity calls are given as the source filed them. No stated cut-off is given here; in the data, active means growth inhibition above about 70%; inactive means the rest.
# What was measured:
# [1] = NCI Yeast Anticancer Drug Screen. Data for the rad52 strain (AID 147);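 further: 0% = growth of vehicle-treated control cultures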; conditions: S. cerevisiae rad52 mutant growth inhibition, stronger effect = higher value
# How it was run: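 The repair-mutant yeast strain was incubated with compounds, then growth was read and inhibition derived relative to vehicle.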
# [2] = NCI Yeast Anticancer Drug Screen. Data for the wt1 strain (AID 149);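 further: 0% = growth of vehicle-treated wt1 cultures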; conditions: S. cerevisiae wt1 strain (SPY 50644) growth inhibition, stronger effect = higher value
# How it was run: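 Growth inhibition read against vehicle controls after compound exposure of the wt1 yeast strain.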
# [3] = NCI Yeast Anticancer Drug Screen. Data for the rad50EPP+ strain (AID 151);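 further: 0% = growth of vehicle-treated control cultures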; conditions: S. cerevisiae rad50 mutant strain, stronger effect = higher value
# How it was run: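 Vehicle-normalised growth inhibition; rad50EPP+ yeast strain, altered in DNA damage repair, compound-treated.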
# [4] = NCI Yeast Anticancer Drug Screen. Data for the mgt1 strain (AID 153); conditions: S. cerevisiae mgt1 mutant growth inhibition, stronger effect = higher value
# How it was run: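 Vehicle-normalized growth inhibition is determined in mgt1 yeast, a strain selected for a defined alteration in DNA repair or cell cycle control.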
# [5] = NCI Yeast Anticancer Drug Screen. Data for the rad50 strain (AID 155);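 further: 0% = growth of vehicle-only cultures of the same strain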; conditions: S. cerevisiae rad50 strain growth inhibition, stronger effect = higher value
# How it was run: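 Readout: growth inhibition relative to vehicle-treated cultures. Compound exposure was carried out in a genetically defined yeast strain deficient in DNA damage repair.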
# [6] = NCI Yeast Anticancer Drug Screen. Data for the mec2-1 strain (AID 157); conditions: S. cerevisiae mec2-1 strain, stronger effect = higher value
# How it was run: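 Mutant yeast (mec2-1) grown with compound; growth inhibition relative to vehicle control reported.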
# [7] = NCI Yeast Anticancer Drug Screen. Data for the rad14 strain (AID 159);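 further: 0% = growth of vehicle-treated control cultures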; conditions: S. cerevisiae rad14 strain growth inhibition, stronger effect = higher value
# How it was run: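 Growth inhibition vs vehicle controls; genetically altered yeast strain (DNA damage repair defect) treated with test compounds.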
# [8] = NCI Yeast Anticancer Drug Screen. Data for the sgs1 mgt1 strain (AID 161);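 further: 0% = growth of cultures given vehicle only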; conditions: S. cerevisiae sgs1 mgt1 strain, stronger effect = higher value
# How it was run: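 Yeast cells carrying a defined DNA-repair defect were exposed to test compounds. Growth inhibition was measured relative to vehicle-treated controls.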
# [9] = NCI Yeast Anticancer Drug Screen. Data for the CLN2oe strain (AID 163);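 further: 0% = growth of vehicle-only control cultures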; conditions: S. cerevisiae CLN2oe strain, stronger effect = higher value
# How it was run: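 Compounds are applied to yeast harbouring a defined cell-cycle control change; reduced growth compared with vehicle-treated controls gives the value.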
# [10] = NCI Yeast Anticancer Drug Screen. Data for the cln2 rad14 strain (AID 165);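 further: 0% = growth equal to vehicle treated cultures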; conditions: S. cerevisiae cln2 rad14 strain, stronger effect = higher value
# How it was run: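 Readout is yeast growth inhibition versus vehicle-treated controls, using a strain with cln2 and rad14 alterations exposed to compound.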
# [11] = NCI Yeast Anticancer Drug Screen. Data for the bub3 strain (AID 167); conditions: S. cerevisiae bub3 mutant strain, stronger effect = higher value
# How it was run: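 Readout: yeast growth inhibition, expressed relative to vehicle-only wells. The test organism is a mutant strain from a panel with lesions in DNA repair or checkpoint genes.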
# [12] = NCI Yeast Anticancer Drug Screen. Data for the wt2 strain (AID 169);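 further: 0% = growth of vehicle-treated yeast cultures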; conditions: S. cerevisiae wt2 strain growth inhibition, stronger effect = higher value
# How it was run: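 Against vehicle-treated controls, the growth of yeast exposed to each compound was compared, and the inhibition was recorded.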
# [13] = NCI Yeast Anticancer Drug Screen. Data for the mlh1 strain (AID 171);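 further: 0% = growth of vehicle-treated control cultures of the same strain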; conditions: S. cerevisiae mlh1 strain growth inhibition, stronger effect = higher value
# How it was run: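 Measured: yeast growth. Reference: vehicle-treated controls. Organism: strain with a defined alteration affecting DNA damage repair or cell cycle control, treated with compound.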
# [14] = NCI Yeast Anticancer Drug Screen. Data for the sgs1 strain (AID 173);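 further: 0% = growth of vehicle-only control cultures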; conditions: S. cerevisiae sgs1 mutant, stronger effect = higher value
# How it was run: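 Each compound was added to cultures of the altered yeast strain. Growth was recorded, and inhibition was derived by comparison with vehicle controls.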
# [15] = NCI Yeast Anticancer Drug Screen. Data for the mlh1 rad18 strain (AID 175); conditions: S. cerevisiae mlh1 rad18 strain growth inhibition, stronger effect = higher value
# How it was run: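 Genetically defined yeast (DNA repair-deficient) exposed to compounds; growth inhibition determined relative to vehicle.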
# [16] = NCI Yeast Anticancer Drug Screen. Data for the rad18 strain (AID 177); conditions: S. cerevisiae rad18 mutant growth inhibition, stronger effect = higher value
# How it was run: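 Vehicle-treated cultures served as the baseline for scoring compound-induced growth inhibition in DNA-repair-mutant yeast.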
# [17] = at 5.0 µM (retest, dose inferred, filed as 0.5)
# [18] = at 50.0 µM (retest, dose inferred, filed as 5.0)
smiles,measurement,setting,value
COc1cc(/C=C2\CCC/C(=C\c3ccc(O)c(OC)c3)C2=O)ccc1O,growth inhibition,[1]; at 1.2 µM,-6%
same,growth inhibition,[1]; at 3.7 µM,-6%
same,growth inhibition,[1]; at 11.0 µM,9%
same,growth inhibition,[1]; at 33.0 µM,11%
same,growth inhibition,[1]; at 100.0 µM,4%
same,growth inhibition,[2]; at 1.2 µM,1%
same,growth inhibition,[2]; at 3.7 µM,10%
same,growth inhibition,[2]; at 11.0 µM,15%
same,growth inhibition,[2]; at 33.0 µM,12%
same,growth inhibition,[2]; at 100.0 µM,15%
same,growth inhibition,[3]; at 1.2 µM,0%
same,growth inhibition,[3]; at 3.7 µM,-2%
same,growth inhibition,[3]; at 11.0 µM,24%
same,growth inhibition,[3]; at 33.0 µM,22%
same,growth inhibition,[3]; at 100.0 µM,15%
same,growth inhibition,[4]; at 1.2 µM,0%
same,growth inhibition,[4]; at 3.7 µM,-1%
same,growth inhibition,[4]; at 11.0 µM,1%
same,growth inhibition,[4]; at 33.0 µM,0%
same,growth inhibition,[4]; at 100.0 µM,-3%
same,growth inhibition,[5]; at 1.2 µM,-30%
same,growth inhibition,[5]; at 3.7 µM,-9%
same,growth inhibition,[5]; [17],13%
same,growth inhibition,[5]; at 11.0 µM,-7%
same,growth inhibition,[5]; at 33.0 µM,-7%
same,growth inhibition,[5]; [18],12%
same,growth inhibition,[5]; at 50.0 µM,2.8% and 9.55%
same,growth inhibition,[5]; at 100.0 µM,8%
same,growth inhibition,[6]; at 1.2 µM,-1%
same,growth inhibition,[6]; at 3.7 µM,0%
same,growth inhibition,[6]; [17],4%
same,growth inhibition,[6]; at 11.0 µM,1%
same,growth inhibition,[6]; at 33.0 µM,0%
same,growth inhibition,[6]; [18],15%
same,growth inhibition,[6]; at 50.0 µM,-13.1% and 63.1%
same,growth inhibition,[6]; at 100.0 µM,0%
same,growth inhibition,[7]; at 1.2 µM,5%
same,growth inhibition,[7]; at 3.7 µM,-3%
same,growth inhibition,[7]; at 11.0 µM,12%
same,growth inhibition,[7]; at 33.0 µM,4%
same,growth inhibition,[7]; at 100.0 µM,5%
same,growth inhibition,[8]; [17],8%
same,growth inhibition,[8]; [18],57%
same,growth inhibition,[8]; at 50.0 µM,-12.4% and 59.1%
same,growth inhibition,[9]; at 1.2 µM,-7%
same,growth inhibition,[9]; at 3.7 µM,-6%
same,growth inhibition,[9]; at 11.0 µM,-7%
same,growth inhibition,[9]; at 33.0 µM,-5%
same,growth inhibition,[9]; at 100.0 µM,-6%
same,growth inhibition,[10]; [17],-4%
same,growth inhibition,[10]; [18],6%
same,growth inhibition,[10]; at 50.0 µM,1.65% and 9.95%
same,growth inhibition,[11]; at 1.2 µM,-5%
same,growth inhibition,[11]; at 3.7 µM,-2%
same,growth inhibition,[11]; [17],1%
same,growth inhibition,[11]; at 11.0 µM,-2%
same,growth inhibition,[11]; at 33.0 µM,-4%
same,growth inhibition,[11]; [18],15%
same,growth inhibition,[11]; at 50.0 µM,-24.9% and 44%
same,growth inhibition,[11]; at 100.0 µM,-12%
same,growth inhibition,[12]; at 1.2 µM,6%
same,growth inhibition,[12]; at 3.7 µM,16%
same,growth inhibition,[12]; at 11.0 µM,22%
same,growth inhibition,[12]; at 33.0 µM,27%
same,growth inhibition,[12]; at 100.0 µM,18%
same,growth inhibition,[13]; at 1.2 µM,-8%
same,growth inhibition,[13]; at 3.7 µM,-2%
same,growth inhibition,[13]; at 11.0 µM,-2%
same,growth inhibition,[13]; at 33.0 µM,-1%
same,growth inhibition,[13]; at 100.0 µM,-2%
same,growth inhibition,[14]; at 1.2 µM,-15%
same,growth inhibition,[14]; at 3.7 µM,-10%
same,growth inhibition,[14]; at 11.0 µM,3%
same,growth inhibition,[14]; at 33.0 µM,5%
same,growth inhibition,[14]; at 100.0 µM,-6%
same,growth inhibition,[15]; [17],-3%
same,growth inhibition,[15]; [18],6%
same,growth inhibition,[15]; at 50.0 µM,-13.2% and 11.4%
same,growth inhibition,[16]; at 1.2 µM,-7%
same,growth inhibition,[16]; at 3.7 µM,5%
same,growth inhibition,[16]; at 11.0 µM,3%
same,growth inhibition,[16]; at 33.0 µM,1%
same,growth inhibition,[16]; at 100.0 µM,-7%
CC(C)OC(=O)c1ccc(CCc2cc(O)c(Br)cc2O)cc1,growth inhibition,[1]; at 1.2 µM,37%
same,growth inhibition,[1]; at 3.7 µM,50%
same,growth inhibition,[1]; at 11.0 µM,56%
same,growth inhibition,[1]; at 33.0 µM,53%
same,growth inhibition,[1]; at 100.0 µM,79% (active)
same,growth inhibition,[2]; at 1.2 µM,26%
same,growth inhibition,[2]; at 3.7 µM,33%
same,growth inhibition,[2]; at 11.0 µM,45%
same,growth inhibition,[2]; at 33.0 µM,27%
same,growth inhibition,[2]; at 100.0 µM,98% (active)
same,growth inhibition,[3]; at 1.2 µM,66%
same,growth inhibition,[3]; at 3.7 µM,80% (active)
same,growth inhibition,[3]; at 11.0 µM,94% (active)
same,growth inhibition,[3]; at 33.0 µM,97% (active)
same,growth inhibition,[3]; at 100.0 µM,94% (active)
same,growth inhibition,[4]; at 1.2 µM,55%
same,growth inhibition,[4]; at 3.7 µM,70% (active)
same,growth inhibition,[4]; at 11.0 µM,71% (active)
same,growth inhibition,[4]; at 33.0 µM,72% (active)
same,growth inhibition,[4]; at 100.0 µM,94% (active)
same,growth inhibition,[5]; at 1.2 µM,34%
same,growth inhibition,[5]; at 3.7 µM,49%
same,growth inhibition,[5]; [17],27%
same,growth inhibition,[5]; at 11.0 µM,66%
same,growth inhibition,[5]; at 33.0 µM,98% (active)
same,growth inhibition,[5]; [18],99% (active)
same,growth inhibition,[5]; at 50.0 µM,86.2% (active)
same,growth inhibition,[5]; at 100.0 µM,97% (active)
same,growth inhibition,[6]; at 1.2 µM,6%
same,growth inhibition,[6]; at 3.7 µM,20%
same,growth inhibition,[6]; [17],42%
same,growth inhibition,[6]; at 11.0 µM,30%
same,growth inhibition,[6]; at 33.0 µM,32%
same,growth inhibition,[6]; [18],99% (active)
same,growth inhibition,[6]; at 50.0 µM,91.2% (active)
same,growth inhibition,[6]; at 100.0 µM,87% (active)
same,growth inhibition,[7]; at 1.2 µM,43%
same,growth inhibition,[7]; at 3.7 µM,53%
same,growth inhibition,[7]; at 11.0 µM,75% (active)
same,growth inhibition,[7]; at 33.0 µM,96% (active)
same,growth inhibition,[7]; at 100.0 µM,92% (active)
same,growth inhibition,[8]; [17],31%
same,growth inhibition,[8]; [18],98% (active)
same,growth inhibition,[8]; at 50.0 µM,88.5% (active)
same,growth inhibition,[9]; at 1.2 µM,-5%
same,growth inhibition,[9]; at 3.7 µM,19%
same,growth inhibition,[9]; at 11.0 µM,53%
same,growth inhibition,[9]; at 33.0 µM,92% (active)
same,growth inhibition,[9]; at 100.0 µM,95% (active)
same,growth inhibition,[10]; [17],1%
same,growth inhibition,[10]; [18],96% (active)
same,growth inhibition,[10]; at 50.0 µM,91.8% (active)
same,growth inhibition,[11]; at 1.2 µM,22%
same,growth inhibition,[11]; at 3.7 µM,22%
same,growth inhibition,[11]; [17],4%
same,growth inhibition,[11]; at 11.0 µM,52%
same,growth inhibition,[11]; at 33.0 µM,98% (active)
same,growth inhibition,[11]; [18],91% (active)
same,growth inhibition,[11]; at 50.0 µM,88.9% (active)
same,growth inhibition,[11]; at 100.0 µM,92% (active)
same,growth inhibition,[12]; at 1.2 µM,18%
same,growth inhibition,[12]; at 3.7 µM,39%
same,growth inhibition,[12]; at 11.0 µM,95% (active)
same,growth inhibition,[12]; at 33.0 µM,98% (active)
same,growth inhibition,[12]; at 100.0 µM,95% (active)
same,growth inhibition,[13]; at 1.2 µM,55%
same,growth inhibition,[13]; at 3.7 µM,70% (active)
same,growth inhibition,[13]; at 11.0 µM,71% (active)
same,growth inhibition,[13]; at 33.0 µM,72% (active)
same,growth inhibition,[13]; at 100.0 µM,94% (active)
same,growth inhibition,[14]; at 1.2 µM,47%
same,growth inhibition,[14]; at 3.7 µM,60%
same,growth inhibition,[14]; at 11.0 µM,58%
same,growth inhibition,[14]; at 33.0 µM,61%
same,growth inhibition,[14]; at 100.0 µM,95% (active)
same,growth inhibition,[15]; [17],45%
same,growth inhibition,[15]; [18],99% (active)
same,growth inhibition,[15]; at 50.0 µM,85.2% (active)
same,growth inhibition,[16]; at 1.2 µM,20%
same,growth inhibition,[16]; at 3.7 µM,24%
same,growth inhibition,[16]; at 11.0 µM,59%
same,growth inhibition,[16]; at 33.0 µM,96% (active)
same,growth inhibition,[16]; at 100.0 µM,93% (active)
